The entries come from a sample that favours hits as a whole.
Pf Dd2 inh: inhibitors of Plasmodium falciparum Dd2 growth; Potency, µM (series often up to 28.9 µM), for the others: at the top dose activity, negative = inhibition, actives largely listed as inhibitors; 4.3% of 120,000 active; P. falciparum Dd2 growth, SYBR Green, 72 h; active = well fitted inhibition curve with a large enough effect;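 note: plate controls were DMSO vehicle for no effect and reference drug for full effect; nearly all actives have a fitted effect of over 65% in size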
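Readout: SYBR Green fluorescence, 485 nm excitation, 535 nm emission, after ~16 h lysis at 37C. Before that, Dd2-infected red cells (2.5% hematocrit) grew 72 h with compound, 29 uM top final concentration.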
An asterisk follows results filed as active; i = inactive; [ ] = another dose, or the depositor's remark. Potency is the fitted concentration of half-maximal effect.

SMILES	Pf Dd2 inh
COc1ccc(CC(=O)NC2CCCN(c3cc(-c4ccc(F)cc4)[nH]n3)C2)cc1OC (configuration not stated)	i
OCCC1CN(Cc2cnn(-c3ccccc3)c2)CCN1Cc1cccs1 (configuration not stated)	i
C[S+](=O)([O-])N1CCn2c(nn(-c3ccncc3)c2=O)C1	1%[44.1 µM]
CCOCC(=O)N1CC(F)(F)C[C@H]1c1nc(C(=O)NC)no1	42%
Cc1ccc(CN2CCC3(CC2)Cc2ccccc2NC3=O)cc1	4.5µM*
O=C(c1ccc(C(F)(F)F)cc1)N1CCn2c(nnc2-c2cccnc2)C1	12%
NC1CCc2nn(CC(=O)NCCc3nc4ccccc4[nH]3)c(=O)n2CC1 (configuration not stated)	i
CCC(=O)C1=C(c2ccc(F)cc2)N(C(=O)CC)n2cnnc2S1	4.5µM*
COc1ccccc1C1CCCN1C(=O)c1oc2ccc(C)cc2c1C (configuration not stated)	-23%
COc1ccc([S+](=O)([O-])N2CCC3(CC2)OCCN(CC2CC2)C3=O)cc1	-5%[44.1 µM]
Cc1ccc(NC(=O)Cn2c(SCc3cccc(F)c3)nc3ccncc32)c(C)c1	i
Cc1cc(CN2CCOc3c(O)cc(-c4ccccc4C)cc3C2)on1	-27%
CN(C)c1ccc(CN2C[C@H](O)C[C@H]2c2nc(C3CC3)no2)cc1	i
Cc1ccc(CSc2nc3cccnc3n2Cc2ccc(C(=O)NCCc3ccccc3)cc2)cc1	-13%
O=C(N[C@H](C1CCNCC1)C1CC(O)C1)c1cccc(=O)[nH]1 (some centres not stated)	-1%
CN(C)c1ccc(-c2noc([C@@H]3CCCN3Cc3ccc(CO)o3)n2)cn1	7.9µM*
COc1ccccc1N1CCN(C(=O)C[C@@H]2CCNC[C@@H]2Cc2cc(COc3ccccc3)on2)CC1	-29%
Cc1c(CN2C[C@@H](CN(C)CCO)[C@@H](CO)C2)[nH]c2c(Cl)cccc12	13µM*
O=C(O)COc1ccc(-c2nccc3c2C(=O)N(Cc2cccc(C(F)(F)F)c2)CC(COc2ccc(OC(F)(F)F)cc2)O3)cc1 (configuration not stated)	i
COC(=O)c1ccccc1NC(=O)CSc1nc(-c2ccccc2)cc(C(F)(F)F)n1	2.8µM*
CCCOC(=O)c1ccc(Nc2c(C(=O)OCC)cnc3c(C)cc(Cl)cc23)cc1	-24%
Cc1noc(C)c1S(=O)(=O)N1CCC(N2CCOC2=O)CC1	22%
COc1ccc(-c2noc(N3CCN(c4ccc(C)cc4)C(C)C3)n2)cc1OC (configuration not stated)	1.6µM*
CSCC(=O)N1CCC2(CCN(Cc3nccnc3C)CC2)C(CO)C1 (configuration not stated)	-4%
Cc1ccccc1C(=O)Nc1ccc2nc(N3CCCCC3)cc(C)c2c1	i
SMILES	Pf Dd2 inh
NC(=O)Cc1c[nH]c2ncc(-c3cccc(CO)c3)cc12	-1%[44.1 µM]
O=C(N[C@@H]1CN(Cc2ccccc2)C[C@H]1CO)c1ccnnc1	9%
COc1ccc(F)c(CN2CCCC(O)(CN3CCC(C)CC3)C2=O)c1 (configuration not stated)	4µM*
CCC(CC)C(=O)Nc1ccc([C@@H](O)[C@H]2COCC(=O)N2Cc2ccccc2)cc1	i
CN1CC(=O)N(c2ccccc2F)Cc2c1ncnc2N1CCC(c2ccccc2)CC1	i
Cc1ccc(-c2noc([C@@H]3Cc4nc[nH]c4CN3Cc3ccc(N(C)C)cc3)n2)cc1	i
O=c1ccc(-c2cc(-c3cccc4cn[nH]c34)cn3cncc23)c[nH]1	i
COc1ccc(CNC(=O)C(=O)Nc2cccc(C)c2C)cc1	29%
COc1ccc(C2Cn3nnc(C(=O)N4CCC(C(=O)NC5CCCCC5)CC4)c3CO2)cc1 (configuration not stated)	26%
COCC1CN(C)CC12CCN(Cc1ccc(OC)cc1)CC2 (configuration not stated)	i
COc1ccccc1CC(=O)N1CCCc2ncc(C(=O)NCc3cccc(Cl)c3)cc21	i
CCc1[nH]nc(C(=O)N2CCC(c3[nH]ncc3-c3cccc(C)c3)CC2)c1C	-15%
O=C(NCc1cccc(Cl)c1)c1noc(-c2ccc(F)cc2)n1	-12%
COCCN1CCC(N2CCN(S(=O)(=O)Cc3ccccc3Cl)CC2)C1=O (configuration not stated)	-14%
CN1CCN(C(CNC(=O)C(=O)Nc2ccc(F)cc2)c2cccnc2)CC1 (configuration not stated)	-8%
Cn1nccc1CN1CCCC2(CN[S+](=O)([O-])c3ccccc3N2)C1 (configuration not stated)	-11%
COc1cccc(S(=O)(=O)NCCc2noc(-c3cccnc3)n2)c1	-1%
O=C(Nc1cccc(F)c1)[C@@H]1C[C@@H](c2ccc(F)cc2)N([S+](=O)([O-])c2cccnc2)C1	i
COc1ccc(-c2nc(C(C)C)nc3c2CCN(C(=O)N(C)C)CC3)cc1	-23%
CC(C)CNC(=O)N1[C@@H]2CC[C@H]1CC(NC(=O)c1ccc(F)cc1)C2 (some centres not stated)	i
CN(C)c1cc(N2CCCC(NC(=O)c3ccccn3)C2)ncn1 (configuration not stated)	47%[5.79 µM]
O=C1NC(=NC2CCCCC2)C2(CCN([S+](=O)([O-])c3ccccc3)C2)N1c1cc(F)cc(F)c1 (configuration not stated)	-28%
O=c1[nH]c(N2CCOCC2)nc2c1CCN(Cc1ccc(C(F)(F)F)cc1)CC2	1.3µM*
Cc1ccccc1C(=O)N1CCC(c2nn(Cc3ccccc3)c(=O)[nH]2)CC1	-16%
COCCN1C(=O)c2cccn2CC1CNC(=O)Cn1nc(C(F)(F)F)cc1C (configuration not stated)	14%
SMILES	Pf Dd2 inh
CN1C(=O)[C@H]2CN(Cc3cc(F)cc(F)c3)C[C@H]2C1=O	62%
CN(C)C[C@@H]1CN(c2ncccn2)C[C@H]1NC(=O)c1ccnn1C	15%
CCC(=O)N(C1CCOCC1)C1CCN(S(=O)(=O)c2ccccc2)CC1	-16%
CCOC(=O)C1CCN(C(=O)C2COC3(CCC(C)CC3)N2C(=O)c2cccc(C)c2)CC1 (configuration not stated)	-23%
COc1ccccc1C(=O)N1CCC2(C1)C(=O)N(C)c1ccccc12 (configuration not stated)	i
Cc1cc(C(=O)N2CC[C@H](NC(=O)c3snnc3C)C[C@H]2C(=O)N[C@@H](Cc2cccs2)C(N)=O)n(C)n1	-14%
CCN1CCN(CCCNC(=O)Cn2c(-c3cccs3)cc3cc(Cl)ccc32)CC1	11µM*
CC(C)c1ccc(C2NC(=O)c3n[nH]c(-c4cccs4)c32)cc1 (configuration not stated)	i
C[S+](=O)([O-])c1ccc(-c2nc(C(=O)NCCc3ccc(Cl)cc3)n3ccncc23)cc1	8.9µM*
COCCOCC(=O)N1CC[C@H]2C(=O)NCCCCCCN(Cc3ccncc3)[C@@H]2C1	10%
Cc1ccc(C(=O)N2CCC(c3nn(-c4ccc(Cl)cc4)c(=O)[nH]3)CC2)cc1	-20%
O=C(N[C@H]1CO[C@H]2[C@@H]1OC[C@@H]2n1nnnc1-c1ccccc1)C1CC1	-5%[44.1 µM]
NC(=O)[C@H](Cc1cccs1)NC(=O)C1=C[C@@H](NC(=O)c2cnccn2)[C@@H](O)[C@H](O)C1	10%[44.1 µM]
COc1ccc(CN2CCc3oc(C)c(C(=O)NC4CCN(C)CC4)c3C2)cc1	10µM*
CCOc1cccc(CNC(=O)C2CCCCC(=O)N2Cc2cccc(OC)c2)c1 (configuration not stated)	-6%
CCN1CCN(Cc2c(O)ccc3c(=O)c(Oc4ccccc4C(C)C)c(C(F)(F)F)oc23)CC1	0.063µM*
CN(C)c1nc(-c2ccncc2)nc2c1CCN(C(=O)c1ccc(O)cc1)C2	-2%
O=C1N(Cc2ccc(F)cc2)C[C@H]2CN(Cc3ccc(C(F)(F)F)cc3)CCN12	i
COc1ccc(NC(=O)Cn2cccc2-c2nc(-c3ccccc3)no2)cc1	3.2µM*
COCCNC(=O)c1cc(C2CC2)nc2onc(C3CCNC3)c12 (configuration not stated)	3%

From PubChem BioAssay
